Key:
Assay type in all cases: functional
Plasmodium falciparum [1] = assay: GSK_TCMDC: Inhibition of Plasmodium falciparum 3D7 in whole red blood cells, using parasite LDH activity as an index of growth. Test compounds present at 2uM
Plasmodium falciparum [2] = assay: GSK_TCMDC: Inhibition of Plasmodium falciparum Dd2 in whole red blood cells, using parasite LDH activity as an index of growth. Test compounds present at 2uM
HepG2 = assay: GSK_TCMDC: Percent inhibition of human HepG2 cell line. Test compounds present at 10uM.

| SMILES | Inhibition (Plasmodium falciparum [1]) [%] | Inhibition (Plasmodium falciparum [2]) [%] | Inhibition (HepG2) [%] |
| --- | --- | --- | --- |
| CCC1CN2CCc3c([nH]c4ccccc34)C2CC1CC1=NCCc2c1[nH]c1ccc(OC)cc21.Cl (configuration not stated) | 100 | 68 | 99 |
| CN(C)CCNCc1cccc(-c2ccc3c(Nc4ccc(Oc5ccccc5)cc4)ccnc3c2)c1 | 100 | 99 | 31 |
| CCc1cc([C@H]2O[C@@H](n3cnc4c(NCC(c5ccccc5)c5ccccc5)nc(NCCNc5ccccn5)nc43)[C@H](O)[C@@H]2O)on1.O=CO | 94 | 32 | 14 |
| COc1cccc(NC(=O)Nc2cc(C)nc3ccccc23)c1 | 100 | 48 | 2 |
| Cc1cnc(NCC2CCCCC2)nc1N[C@@H](CO)C(=O)Nc1ccccc1.O=C(O)C(F)(F)F | 83 | 56 | 0 |
| Cl.c1ccc(-c2ccc3c(Nc4ccc5[nH]ncc5c4)ccnc3c2)nc1 | 100 | 99 | 99 |
| C=CCN(c1ccc(OC)cc1)S(=O)(=O)c1ccc(Cl)c(C(=O)Nc2cccc(C#N)c2)c1 | 96 | 73 | 6 |
| CN(CCN1CCCC1)c1nc2cc(-n3cnc4cc(-c5ccc(Cl)cc5)sc4c3=O)ccc2[nH]1.CS(=O)(=O)O | 93 | 15 | 76 |
| CC1(C)N=C(N)N=C(N)N1OCc1ccc2c(c1)OCO2 | 93 | 86 | 66 |
| COc1ccc2cc(C(C)NC3CCN(c4cccc(NC(=O)c5ccncc5)c4)CC3)ccc2c1 (configuration not stated) | 91 | 6 | 13 |
| CCCC(C)n1ccc2c3c(N)nc(N)nc3ccc21 (configuration not stated) | 94 | 91 | 70 |
| O=C(/C=C/c1ccc(Cl)c(Cl)c1)NCCCCCN1CCC(NC(=O)c2ccc([N+](=O)[O-])cc2)CC1 | 100 | 6 | 36 |
| CC(C)c1ccc(CN2CCC(CNC(=O)c3cc(-c4cccc(C(F)(F)F)c4)cs3)C2)cc1.O=C(O)C(F)(F)F (configuration not stated) | 99 | 60 | 36 |
| Cc1[nH]c(C)c(-c2ccc(Br)cc2)c(=O)c1Cl | 94 | 77 | 22 |
| O=C(Nc1nccs1)c1cn(-c2ccccc2)nc1-c1ccc(Cl)s1 | 96 | 18 | 9 |
| CC(C)CNC(=O)c1cncc(-c2ccc(CN(C)C3CCN(C)CC3)cc2)c1.O=C(O)C(F)(F)F | 100 | 84 | 15 |
| CCN1CCN(CCCNc2c3ccccc3nc3ccccc23)CC1.Cl | 100 | 3 | 44 |
| CC(C)(C)c1ccc(NC(=O)c2ccc(CN3CCCN(Cc4cccc(C#N)c4)CC3)cc2)cc1.O=C(O)C(F)(F)F | 99 | 12 | 54 |
| CN1CCN(Cc2cccc(Nc3nccc(Nc4ccc(Oc5ccccc5)cc4)n3)c2)CC1 | 97 | 80 | 30 |
| COc1ccc(OC)c(Cc2cnc3nc(N)[nH]c(=O)c3c2C)c1 | 98 | 4 | 62 |
| COc1ccccc1/C=C/C(=O)NCCC1CCN(CCCCCNC(=O)/C=C/c2ccc(Cl)c(Cl)c2)CC1 | 94 | 0 | 34 |
| CCCC(C)Nc1nc(C)cc(N[C@@H](CC(C)C)C(=O)NC2CCCC2)n1.O=C(O)C(F)(F)F (some centres not stated) | 85 | 22 | 6 |
| Cc1cc(C(=O)Nc2ccc3c(c2)CCN3C2CCN(Cc3cccc4cc[nH]c34)C2)no1 (configuration not stated) | 97 | 96 | 0 |
| COc1ccc(NC(=O)Nc2cc(C)nc3ccccc23)cc1Cl | 100 | 49 | 4 |
| CNc1ccc(CNCc2cccc(-c3ccc(-c4nc5ccccc5[nH]4)cc3)c2)cc1.O=C(O)C(F)(F)F | 100 | 80 | 18 |
| CCC(C)CN1CCN(c2cc(NC(=O)c3cccs3)ccn2)C(C)C1.O=C(O)C(F)(F)F (configuration not stated) | 88 | 72 | 5 |
| Cc1cc(N2C(N)=NC(N)=NC2(C)C)ccc1Cl.Cl | 95 | 0 | 66 |
| COc1cc(NC2=NS(=O)(=O)c3cc(Cl)ccc3N2C)cc(OC)c1OC.O=C(O)C(F)(F)F | 100 | 100 | 0 |
| COc1ccc2ccc(F)c(CC(=O)N3CCOC(CNCc4cccc(-c5ccsc5)n4)C3)c2n1 (configuration not stated) | 92 | 1 | 1 |
